# Source: the supplement of paper PMC3334620
# Over roughly 33,000 sequences, “E-score (-0.5 to 0.5)” has its median near -0.021; the highest 2% begin near 0.32. For the sample, the highest values were picked, then their nearest neighbours and some sequences at random.
# Biological target: T1, Zap1 (UniProt P47043)
# T1 sequence: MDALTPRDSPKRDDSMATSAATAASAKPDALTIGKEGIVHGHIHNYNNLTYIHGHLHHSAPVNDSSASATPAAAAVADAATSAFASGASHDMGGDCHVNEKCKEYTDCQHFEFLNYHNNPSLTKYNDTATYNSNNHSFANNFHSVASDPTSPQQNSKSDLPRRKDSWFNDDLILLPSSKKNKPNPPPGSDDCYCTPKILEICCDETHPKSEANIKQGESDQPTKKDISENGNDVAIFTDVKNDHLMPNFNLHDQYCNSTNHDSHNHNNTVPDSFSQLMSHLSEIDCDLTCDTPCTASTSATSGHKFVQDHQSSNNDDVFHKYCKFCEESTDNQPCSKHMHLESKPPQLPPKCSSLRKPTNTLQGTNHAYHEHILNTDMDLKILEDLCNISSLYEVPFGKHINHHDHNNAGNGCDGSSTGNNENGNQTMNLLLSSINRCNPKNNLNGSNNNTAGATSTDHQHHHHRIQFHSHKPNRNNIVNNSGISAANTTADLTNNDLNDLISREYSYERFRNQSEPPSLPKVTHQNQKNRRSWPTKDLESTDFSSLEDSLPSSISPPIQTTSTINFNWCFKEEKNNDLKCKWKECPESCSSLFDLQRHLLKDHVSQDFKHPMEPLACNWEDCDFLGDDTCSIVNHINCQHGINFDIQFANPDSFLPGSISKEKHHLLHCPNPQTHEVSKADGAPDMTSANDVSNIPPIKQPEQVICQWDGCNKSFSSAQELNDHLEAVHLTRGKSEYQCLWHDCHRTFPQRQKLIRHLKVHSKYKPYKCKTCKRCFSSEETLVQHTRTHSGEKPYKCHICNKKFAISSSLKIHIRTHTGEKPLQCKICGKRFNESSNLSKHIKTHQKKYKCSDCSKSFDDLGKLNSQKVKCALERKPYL
# Experiment: PBM E-score (8-mer binding enrichment) (E-score (-0.5 to 0.5)); higher = stronger / more preferred TF binding
# Conditions: protein concentration: 200 nM; construct: GST-full length
# Experimental: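 Universal 'all 10-mer' protein binding microarrays (Agilent AMADID 015681) probed with GST-tagged S. cerevisiae TFs (full-length or DBD) made by in vitro transcription/translation (PURExpress), about 100-200 nM. Bound TF was detected with fluorescent anti-GST. Each ungapped 8-mer (which stands for itself and its reverse complement) is scored by the PBM enrichment score (E-score), a modified Wilcoxon-Mann-Whitney statistic from -0.5 to +0.5, computed with the Universal PBM Analysis Suite. Scale: above 0.35 generally sequence-specific binding.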
row,Sequence,PBM E-score
1,CCTCTTCC,-0.127
2,CCTCGAGC,0.0178
3,TGGTAACA,0.0812
4,ACAACCGG,0.194
5,TAACCGAA,0.319
6,CGAAGCAG,-0.165
7,GTACTGAA,0.317
8,CAGGTACC,0.415
9,TACAAGTA,0.0103
10,TCCAGCGA,-0.138
11,GATACCCC,0.37
12,CAGCGACA,-0.0507
13,AGGGTTTG,0.292
14,AACCTTTG,0.377
15,GAATAACA,0.181
16,GAACCCCA,0.291
17,GGACCCTA,0.159
18,CGTTAAAC,0.21
19,AGTTGCGA,0.16
20,ATGTCATA,-0.0263
21,GCTGGTGA,0.0777
22,AAAGGTCC,0.245

row,Sequence,PBM E-score
1,GAGCTGAC,0.122
2,CCGTGACC,0.376
3,ACATTCTC,-0.0126
4,AAAGGGAA,-0.0936
5,TCGGTTAA,0.274
6,TAAGGTAA,0.271
7,GACTACCC,0.301
8,GGTCATAC,0.313
9,AGACCGGG,0.0501
10,ACAGAACC,0.0979
11,CTACGTAG,-0.0165
12,CCTTGACG,0.115
13,GGGCTTAA,-0.0211
14,GTTGCCGA,-0.0812
15,ATTTAGCA,0.0848
16,ACGGTAAT,0.139
17,ATTACCTA,0.216
18,CAGGGTCC,0.14
19,ATAACCGG,0.387
20,ATCTGCTG,-0.184
21,ACTACCAT,0.269
22,ACGGGGTC,0.218

row,Sequence,PBM E-score
1,GAGTGCAA,0.0286
2,ATGAGCGG,-0.167
3,TCTTGGAA,0.089
4,GGAGGGGA,-0.0565
5,AAAACCCA,0.258
6,ACCTTAAC,0.358
7,TGCTCGAA,-0.0246
8,GGCCCTGA,-0.137
9,AAAGGTAG,0.247
10,ATTTAACG,0.023
11,CCGTAACC,0.471
12,ATTGACTG,-0.136
13,ATCTGAGG,0.094
14,GCGGTAGC,0.0107
15,GCCTTTAA,0.0959
16,TCAAAAAA,0.202
17,CTAACCAC,0.325
18,CTGACCTC,0.194
19,AACCCCTT,0.38
20,ATGGGGCG,-0.129
21,CCCTTATA,0.15
22,TCGTTACA,-0.024

row,Sequence,PBM E-score
1,GCCCTAAC,0.111
2,CGGGTCAC,0.374
3,TACCTCTA,0.347
4,GGGGTACC,0.424
5,CCGCAACA,0.162
6,CTGGGGTA,0.269
7,TCAGCTCA,-0.00847
8,ATGGTGAA,-0.0722
9,CGGGGGTC,-0.0576
10,GACCAGTA,0.0618
11,AATTAATT,0.0914
12,CGGTGCTC,0.123
13,CAGCTGGC,-0.0978
14,AGTCTTAT,-0.115
15,ACCCTGAG,0.378
16,ATGTCATC,-0.123
17,ATCCCTTA,0.0364
18,AAGGGTCA,0.439
19,ACGTCGCA,-0.0322
20,CCACAACA,0.109
